# Compound activity: PubChem, The Scripps Research Institute Molecular Screening Center
# ssDAF12 agonist: S. stercoralis DAF-12 nuclear receptor activators, primary screen, cell-based, luminescence, HEK293, GRIP1 co-expression, lit1-tk-luc. HEK293 ssDAF-12/GRIP1 lit1-tk-luc reporter; % of 3 µM dafachronic acid response. hit rate 1% among 370,000. AID 652126, 2013. activation, % at 6.8 µM. Nuclear hormone receptor DAF-12 (Strongyloides stercoralis);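 active = activation above the mean over all tested compounds plus 3 SD, cut at about 0.9% in these data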;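 note: 0% = DMSO-only wells and 100% = 3 µM delta7-dafachronic acid wells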
# hgDAF-12 ag: H. glycines DAF-12 receptor agonists, primary screen, cell-based, luminescence, HEK293, GAL4 fusion, UAS-luciferase | AID 687014, 2013 | activation, % at 6.8 µM | hit rate 1.8% among 370,000 | HEK293 GAL4-hgDAF12 UAS-luciferase reporter, agonist luminescence; normalized to butyrate control | Nuclear hormone receptor DAF-12 (Heterodera glycines), GAL4 fusion;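 active = activation above a cutoff set at the mean of all screened compounds plus 3 SD, cut at about 10% in these data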;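 note: 0% = DMSO wells and 100% = sodium butyrate wells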
# hcDAF12 agonist: H. contortus DAF-12 nuclear receptor activators, primary screen, cell-based, luminescence, HEK293, lit1-tk-luc reporter; AID 652067, 2013; activation, % at 6.8 µM; HEK293 hcDAF-12 lit1-tk-luc reporter; 0% DMSO, 100% Δ7-dafachronic acid; hit rate 1.4% among 370,000;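 active = activation above the mean of all tested compounds plus 3 SD, cut at about 5.5% in these data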;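 note: 100% = response to 3 µM Δ7-dafachronic acid high control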
# DAX1 inh-1: DAX1 (NR0B1) inhibitors, primary screen, cell-based, HEK293, Gal4-DAX1, luciferase luminescence | inhibition, % at 6.75 µM | hit rate 0.99% among 340,000 | Nuclear receptor subfamily 0 group B member 1 (Homo sapiens), P51843 | AID 504766, 2011 | HEK293 Gal4-DAX1 luciferase reporter;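 active = inhibition above the mean over all tested compounds plus 3 SD, cut at about 4.2% in these data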;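 note: 0% = DAX1-transfected cells with DMSO and 100% = empty-vector control cells with DMSO; inhibition shows as a rise in luminescence from relieved DAX1 repression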
# Target sequence (P51843 207-470 limits assumed): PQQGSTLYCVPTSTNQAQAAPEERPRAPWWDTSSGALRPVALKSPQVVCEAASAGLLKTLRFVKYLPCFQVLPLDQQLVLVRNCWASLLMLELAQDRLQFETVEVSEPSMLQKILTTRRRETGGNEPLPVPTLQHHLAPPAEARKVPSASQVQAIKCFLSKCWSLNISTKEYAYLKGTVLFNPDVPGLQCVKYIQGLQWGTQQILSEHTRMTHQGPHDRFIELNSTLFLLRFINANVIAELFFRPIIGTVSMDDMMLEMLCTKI
# DAX1 inh-2: DAX1 (NR0B1) inhibitors on StAR promoter, primary screen, cell-based, luminescence, SF-1 (NR5A1), full-length DAX-1; AID 652010, 2013; hit rate 1.1% among 370,000; HEK293T StAR-luciferase reporter, SF-1/DAX-1 repression relief; inhibition, % at 6.8 µM;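 active = inhibition above the mean over all tested compounds plus 3 SD, cut at about 3.6% in these data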;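 note: 0% = DAX-1 cells with DMSO and 100% = cells lacking DAX-1 with DMSO; higher inhibition means more luminescence from relief of DAX-1 repression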
# Numbers without * were called inactive; nt = no result given. Compounds with a hit are over-represented: about 4.1% of the library has one in this group of screens.
SMILES,ssDAF12 agonist,hgDAF-12 ag,hcDAF12 agonist,DAX1 inh-1,DAX1 inh-2
C[C@H]1COc2cc(NCCCN3CCOCC3)ccc2S(=O)(=O)N1,-1,-1,2,nt,0
CNC(=O)c1cc2c(s1)CCCCCC2,-1,-2,0,1,0
O=C1NC(=O)C(=O)N1,-1,0,-1,2,0
Cc1ccc(S(=O)(=O)N2CCC(N3CCN(C)CC3)CC2)cc1Cl,-1,1,0,-1,0
O=C(COc1ccccc1)Nc1cc(Cl)ccc1Cl,0,7,5.9*,4.6*,1
COc1ccc(OC)c(Cc2nnc(CCC(=O)N3CCCCC3)o2)c1,0,3,-1,1,1
O=C(NC1=NCCS1)c1ccc(C(F)(F)F)cc1,-1,6,1,1,1
CC(C)c1ccc(N(C(=O)c2csnn2)C(C(=O)NC(C)(C)C)c2ccncc2)cc1 (centres undefined),0,17*,6.3*,2,1
COC(=O)C1=C(C)N(Cc2ccccc2C(F)(F)F)C(=NCC2CC2)NC1c1ccc(F)cc1 (centres undefined),-1,4,0,nt,-1
COc1ccc(OC)c(Cc2nnc(CCC(=O)N3CCN(C4CCCC4)CC3)o2)c1,-1,4,2,1,3.7*
O=C(c1cc(F)ccc1F)N1CCCC(c2nc(-c3cccs3)no2)C1 (centres undefined),-1,5,-2,nt,1
Cc1cc2nc(-c3ccc(Cl)cc3)c(Cc3cccc(Cl)c3)n2c(C)c1Br,1.1*,3,3,nt,2
CCOC(=O)[C@]12CCC=C1N(Cc1ccc3c(c1)OCO3)C(=O)[C@H](CC(=O)NCc1cccc(C(F)(F)F)c1)C2,-2,-2,0,nt,-2
CSc1ccccc1C(=O)Nc1ccc2c(c1)CCC2,0,7,2,1,0
Cc1ccn2c(NC3CCCCC3)c(C)nc2c1,-1,1,0,5.1*,-1
Cc1csc(=NC(=O)c2ccccc2)n1C,1,10,3,1,2
Nc1c(Cl)cc(C2=NCCn3nc4cc([N+](=O)[O-])ccc4c32)cc1Cl,0,-1,5.8*,1,0
C=CCSc1nc2ccccc2c2nc(-c3ccccc3)nn12,0,3,2,4.7*,0
COc1ccc(S(=O)(=O)N2CCCCC2)cc1NC(=O)c1[nH]c(C)c(C(C)=O)c1C,0.9*,1,6.2*,4.5*,-1
COc1ccc(S(=O)(=O)N2CCCCCC2)cc1,-1,0,-1,1,1
COC(=O)[C@]12C[C@H](CC(=O)NCc3ccc(OC)c(OC)c3)C(=O)N(Cc3ccc(Cl)cc3Cl)C1=C[C@H](C1CCCC1)O[C@@H]2C,-1,1,-1,nt,-2
COc1ccc(OC)c(S(=O)(=O)N2CCC(c3nc4ccccc4[nH]3)CC2)c1,0,1,1,0,4.1*
COC(=O)[C@]12C[C@H](CC(=O)NCc3cccc(C(F)(F)F)c3)C(=O)N(Cc3ccccc3)C1=C[C@H](C(C)C)O[C@@H]2C1CC1,-1,2,-2,nt,1
COc1ccc(OC)c(S(=O)(=O)N2CCC(C(=O)N3CCN(C4CCCCC4)CC3)CC2)c1,-1,-1,0,nt,4.2*
COc1ccc(CN(C(C)=O)c2cc(C)c([N+](=O)[O-])cc2OC)cc1OC,-1,1,-1,0,0
Cn1c(=O)c2c(ncn2CC(=O)OCC(=O)Nc2cc(Cl)ccc2C#N)n(C)c1=O,1,0,6.0*,1,0
COc1ccc(-c2nc3ncccn3c2Br)cc1,0,11*,3,10.0*,2
